The values below come from the OligoGym collection.
Further: reference of the scale not given here.

For the first experiment, the target named is USO1. Put plainly: pooled miR-30 sensor sort-seq; sequence = guide strand. Conditions: shRNA.
In turn, TAAAATAATTTGTTGCACCTGA came in with a sensor-assay potency score (higher = more potent) of 0.172.
Same read-out and setting: for TATGATATAATCTCTATTGTTC the value was -0.231.
Sequence TACCAATACACGAACAAGCTGT returned a sensor-assay potency score (higher = more potent) of 0.107.

A further experiment concerns the target USP2. The experiment is described as above. The following applies: shRNA.
As to TTTTGCAAACTCTTCCACGAGG, the sensor-assay potency score (higher = more potent) is -0.596.
On the same count and under the same terms, then TTGGTGAAGAGCCTCATGCAGT, with -0.823; and TAGAACAGTAACCACAATCTGT, with -0.00783; and TTAGGTCTCAGTGTCACTCGGT, with 0.557.
The sequence TAGTTTTGCAAACTCTTCCACG showed a sensor-assay potency score (higher = more potent) of -0.662.
Sequence TAGGTCTCAGTGTCACTCGGTT had a sensor-assay potency score (higher = more potent) of -0.44.
The same measure, in the same setting: then ATTGAGTTCATGAAGCACGTGT, with 0.753; and TATTTTCTCCACATCTGTCGGC, with 0.643; and TTCTCCACATCTGTCGGCCTTT, with -0.4.
The same measure, in the same setting: then TGAAAGTGTGCCATTCTCCTGT, with 0.787; and TAGATATTTTCTCCACATCTGT, with -1.14.

A further experiment deals with USP43. Described as above. The following applies: shRNA.
TAGCACCTTGCTCTCACTGTGG showed a sensor-assay potency score (higher = more potent) of -0.424.
On the same count and under the same terms, then TTGCACAAAGCTTTGACCTAGA, with 0.359; and TAGAACAGGATATAAGCCCCTC, with -0.232; and TCGTACAGGAAGTCCAGCGGGT, with -0.327.
For the sequence TTTCCTTGAGTTTCCTTGCTGT, the sensor-assay potency score (higher = more potent) came to 0.819.
Still for that read-out and setting: for TGTAGAACTGAAAACATTCATC the value was -0.712.
Same read-out and setting: then TACTCCACCAACTCGACGGAGG, with -1.32; and TTTGCACAAAGCTTTGACCTAG, with 0.51; and TTCGGAGACAAATAGCTGCAGG, with -0.652.
TTGCTGAGGATAGACTGCTGGA showed a sensor-assay potency score (higher = more potent) of -0.504.
The same measure, in the same setting: for TTGCTGTGTTTGGACCATCTGA the value was -0.995; for TAGGTAGGGACACACACAGGAA, -1.19.
